# Experimental data: article PMC7862700, “An all-to-all approach to the identification of sequence-specific readers for epigenetic DNA modifications on cytosine”
# Tests used:
# Assay in all cases: DAPPL (digital affinity profiling via proximity ligation, sequencing); 10 mM Tris-HCl pH 7.5, 50 mM NaCl, 1 mM DTT, 4% glycerol, room temperature, 30 min; GST-TFs on glutathione beads, 16-mer random dsDNA library, 0.1% formaldehyde crosslink after washing; high values mean tight binding
# Details in all cases: protein: recombinant; tags: N-terminal GST; dsDNA, one strand shown
# ETV1 = ETV1 (Homo sapiens, UniProt P50549 1-477)
# ETV1, sequence (P50549 whole entry, the tested form may be a part): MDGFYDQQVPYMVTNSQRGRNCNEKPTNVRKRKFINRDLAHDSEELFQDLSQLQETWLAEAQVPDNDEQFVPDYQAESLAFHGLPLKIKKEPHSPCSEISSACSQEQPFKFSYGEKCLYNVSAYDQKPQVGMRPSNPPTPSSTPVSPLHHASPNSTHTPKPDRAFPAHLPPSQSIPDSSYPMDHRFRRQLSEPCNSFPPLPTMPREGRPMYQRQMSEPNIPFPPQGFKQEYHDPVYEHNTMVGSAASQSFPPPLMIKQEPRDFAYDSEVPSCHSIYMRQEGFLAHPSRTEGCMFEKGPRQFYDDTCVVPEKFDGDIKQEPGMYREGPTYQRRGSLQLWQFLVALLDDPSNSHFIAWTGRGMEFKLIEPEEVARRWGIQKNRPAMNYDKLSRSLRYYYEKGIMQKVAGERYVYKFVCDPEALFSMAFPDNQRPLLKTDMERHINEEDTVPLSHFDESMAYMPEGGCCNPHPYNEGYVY
# Outline: (§1)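 Human transcription factors fused to GST were expressed in yeast, captured on glutathione beads, given DNA barcodes and pooled with a GST-only negative control. Pools were incubated with 200 nmole of a 16-mer random double-stranded DNA library in Tris/NaCl/DTT/glycerol buffer at room temperature for 30 min. They were then washed, crosslinked with 0.1% formaldehyde, proximity-ligated (BsaI/T4 ligase, 1 h, 37 °C), PCR-amplified and sequenced on an Illumina NextSeq500. Binding signal is each 6-mer's read frequency for a factor divided by its frequency for the GST control.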
# ERF = biological target: T1, ERF (Homo sapiens, UniProt P50548 1-548)
# T1 sequence: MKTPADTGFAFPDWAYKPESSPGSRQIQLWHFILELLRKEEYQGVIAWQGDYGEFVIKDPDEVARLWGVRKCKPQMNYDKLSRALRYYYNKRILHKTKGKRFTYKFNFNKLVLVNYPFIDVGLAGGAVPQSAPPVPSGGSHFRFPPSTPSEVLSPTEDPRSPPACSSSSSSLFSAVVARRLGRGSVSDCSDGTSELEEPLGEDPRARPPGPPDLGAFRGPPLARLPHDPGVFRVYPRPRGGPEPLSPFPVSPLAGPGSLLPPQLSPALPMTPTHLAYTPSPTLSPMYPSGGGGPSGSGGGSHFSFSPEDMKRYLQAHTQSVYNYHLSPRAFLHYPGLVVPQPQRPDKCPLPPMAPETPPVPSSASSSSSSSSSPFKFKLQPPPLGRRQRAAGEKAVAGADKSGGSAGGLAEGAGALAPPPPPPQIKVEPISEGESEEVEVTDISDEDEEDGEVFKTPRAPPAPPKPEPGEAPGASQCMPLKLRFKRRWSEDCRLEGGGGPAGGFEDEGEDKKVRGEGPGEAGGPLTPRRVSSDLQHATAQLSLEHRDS
# Outline: as §1
# ETV3L = biological target: T2, ETV3L (Homo sapiens, UniProt Q6ZN32 1-361)
# T2 sequence: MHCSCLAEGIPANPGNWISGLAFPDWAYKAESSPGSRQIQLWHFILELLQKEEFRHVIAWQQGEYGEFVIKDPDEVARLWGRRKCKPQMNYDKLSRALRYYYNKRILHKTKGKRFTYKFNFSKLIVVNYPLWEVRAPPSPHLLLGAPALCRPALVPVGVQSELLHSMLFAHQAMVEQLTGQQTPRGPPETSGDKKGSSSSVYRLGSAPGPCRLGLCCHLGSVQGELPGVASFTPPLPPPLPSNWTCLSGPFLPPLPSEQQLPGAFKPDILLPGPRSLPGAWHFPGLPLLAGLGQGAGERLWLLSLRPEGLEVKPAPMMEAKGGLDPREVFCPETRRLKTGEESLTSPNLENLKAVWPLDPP
# Outline: as §1
# ETS2 = biological target: T3, ETS2 (Homo sapiens, UniProt P15036 1-469)
# T3 sequence: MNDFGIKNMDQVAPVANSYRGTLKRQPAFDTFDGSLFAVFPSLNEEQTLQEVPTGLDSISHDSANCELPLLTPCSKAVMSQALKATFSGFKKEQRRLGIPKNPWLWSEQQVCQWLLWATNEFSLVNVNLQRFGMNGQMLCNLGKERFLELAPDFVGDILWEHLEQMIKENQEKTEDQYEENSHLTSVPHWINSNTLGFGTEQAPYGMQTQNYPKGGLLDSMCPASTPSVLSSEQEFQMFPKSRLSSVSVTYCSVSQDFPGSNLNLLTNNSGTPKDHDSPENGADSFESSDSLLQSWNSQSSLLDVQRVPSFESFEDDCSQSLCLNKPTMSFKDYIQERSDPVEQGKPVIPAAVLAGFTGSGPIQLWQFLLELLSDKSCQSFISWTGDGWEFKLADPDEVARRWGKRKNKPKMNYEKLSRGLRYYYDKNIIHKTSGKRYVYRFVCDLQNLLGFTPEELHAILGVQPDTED
# Outline: as §1
# SPDEF = biological target: T4, SPDEF (Homo sapiens, UniProt O95238 1-335)
# T4 sequence: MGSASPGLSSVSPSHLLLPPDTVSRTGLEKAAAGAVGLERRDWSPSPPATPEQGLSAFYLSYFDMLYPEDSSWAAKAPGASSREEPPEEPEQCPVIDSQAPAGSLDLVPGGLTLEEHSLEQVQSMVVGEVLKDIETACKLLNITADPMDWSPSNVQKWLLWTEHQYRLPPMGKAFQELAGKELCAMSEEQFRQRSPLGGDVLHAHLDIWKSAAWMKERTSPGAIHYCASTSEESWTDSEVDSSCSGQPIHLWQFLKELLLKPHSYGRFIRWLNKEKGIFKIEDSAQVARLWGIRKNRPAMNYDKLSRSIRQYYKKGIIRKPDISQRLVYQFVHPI
# Outline: as §1
# ETV7 = biological target: T5, ETV7 (Homo sapiens, UniProt Q9Y603 1-341)
# T5 sequence: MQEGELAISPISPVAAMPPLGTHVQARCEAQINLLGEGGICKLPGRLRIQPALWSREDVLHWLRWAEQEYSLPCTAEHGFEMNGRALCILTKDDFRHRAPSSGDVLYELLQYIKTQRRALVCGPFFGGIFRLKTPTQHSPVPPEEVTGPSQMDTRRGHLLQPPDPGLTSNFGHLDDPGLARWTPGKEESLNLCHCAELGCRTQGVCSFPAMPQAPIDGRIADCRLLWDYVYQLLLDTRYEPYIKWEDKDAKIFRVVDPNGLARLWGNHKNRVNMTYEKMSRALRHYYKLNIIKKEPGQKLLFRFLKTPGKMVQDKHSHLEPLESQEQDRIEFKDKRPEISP
# Outline: as §1
# ELF5 = biological target: T6, ELF5 (Homo sapiens, UniProt Q9UKW6-2 1-255)
# T6 sequence: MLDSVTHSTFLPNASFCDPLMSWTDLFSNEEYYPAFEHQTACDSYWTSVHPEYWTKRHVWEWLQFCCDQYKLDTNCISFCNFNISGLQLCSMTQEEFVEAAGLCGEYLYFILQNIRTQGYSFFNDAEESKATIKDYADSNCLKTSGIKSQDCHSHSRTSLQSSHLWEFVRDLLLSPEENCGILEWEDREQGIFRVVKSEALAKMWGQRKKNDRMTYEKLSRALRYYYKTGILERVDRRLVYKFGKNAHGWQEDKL
# Outline: as §1
# ETV3 = biological target: T7, ETV3 (Homo sapiens, UniProt P41162-2 1-143)
# T7 sequence: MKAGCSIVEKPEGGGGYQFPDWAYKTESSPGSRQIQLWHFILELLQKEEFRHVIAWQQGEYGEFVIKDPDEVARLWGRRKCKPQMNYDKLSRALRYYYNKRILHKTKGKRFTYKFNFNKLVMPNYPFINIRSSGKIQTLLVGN
# Outline: as §1
# ETV6 = ETV6 (Homo sapiens, UniProt P41212 1-452)
# ETV6, sequence (P41212 whole entry): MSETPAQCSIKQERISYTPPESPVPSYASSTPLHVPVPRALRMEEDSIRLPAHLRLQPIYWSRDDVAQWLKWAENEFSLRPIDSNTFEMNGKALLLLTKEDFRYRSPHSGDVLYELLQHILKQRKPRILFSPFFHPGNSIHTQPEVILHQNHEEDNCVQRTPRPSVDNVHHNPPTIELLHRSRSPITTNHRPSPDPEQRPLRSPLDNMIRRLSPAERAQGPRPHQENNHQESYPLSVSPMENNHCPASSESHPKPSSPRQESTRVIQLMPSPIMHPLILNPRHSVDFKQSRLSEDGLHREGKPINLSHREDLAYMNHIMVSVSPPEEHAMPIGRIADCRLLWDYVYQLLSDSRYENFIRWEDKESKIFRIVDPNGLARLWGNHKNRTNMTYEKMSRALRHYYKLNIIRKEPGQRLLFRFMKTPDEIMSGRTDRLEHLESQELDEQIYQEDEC
# Outline: as §1
sequence,measurement,setting,value
CTTAAC,binding signal,ETV1,"1.14 fold enrichment (6-mer frequency, TF over GST control)"
same,binding signal,ERF,"1.3 fold enrichment (6-mer frequency, TF over GST control)"
same,binding signal,ETV3L,"1.22 fold enrichment (6-mer frequency, TF over GST control)"
same,binding signal,ETS2,"1.3 fold enrichment (6-mer frequency, TF over GST control)"
same,binding signal,SPDEF,"1.36 fold enrichment (6-mer frequency, TF over GST control)"
same,binding signal,ETV7,"1.29 fold enrichment (6-mer frequency, TF over GST control)"
same,binding signal,ELF5,"1.31 fold enrichment (6-mer frequency, TF over GST control)"
same,binding signal,ETV3,"1.3 fold enrichment (6-mer frequency, TF over GST control)"
same,binding signal,ETV6,"1.29 fold enrichment (6-mer frequency, TF over GST control)"
